# HTT aggregate: reduces HttQ103-GFP aggregates in PC12 cells; 1.1% of 220,000 active; PC12 HttQ103-GFP aggregates, Acumen cytometry, 40 h; Potency, µM (top dose mostly 46.1 µM), actives largely listed as inhibitors; further: nearly all actives have a fitted effect of over 60% in size
#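 Read-out: GFP aggregate count by laser scanning cytometer (488 nm excitation, 500-530 nm emission, 1–25 µm objects >6 SD above background). Cells: PC12, inducible HTTex1-Q103-GFP, 100 nM tebufenozide; compounds titrated.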
# PNC assembly inh: inhibitors of perinucleolar compartment assembly | AID 2417 | PC3M PTB-GFP, PNC prevalence imaging, 16 h; active compounds read low | activity change (PNC), negative = inhibition, % at 10 µM | 3.1% of 140,000 active;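 active means readout at or below -70, meaning at least 70% loss of cells showing the perinucleolar compartment, a nuclear body marking cancer cells; inconclusive means readout between -30 and a set limit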
#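 Compounds are pinned in duplicate onto adhered PC3M cells stably expressing GFP-tagged PTB and incubated 16 h at 37 C. Cells are then fixed, nuclei stained with Hoechst, and PNC-positive cells counted.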
# HTT ATP protect: cytoprotection in Huntington HTT-Q103 PC12 cell model | 0.14% of 230,000 active | PC12 HTT-Q103 induced, cytoprotection, ATP luminescence, 40 h | Potency, µM (highest dose often 56.4 µM), actives largely listed as activators; further: nearly all actives have a fitted effect of over 45% in size
#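 Cells were plated at 1500 per well in phenol red-free DMEM with 5% equine and 5% calf serum. Tebufenozide (100 nM final) and compounds were added, then ATPlite reagent, and luminescence was read.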
# Hits are given with their value; n = inactive; u = inconclusive; x = no result given; ! = repeats disagree; [ ] = remark or other dose. The full list was thinned out, with hits kept by preference. Unless noted, the call rests on the fitted dose curve; in most records, active means well fitted curve in the direction sought with a large enough effect; inconclusive means small, poorly fitted or top-dose-only effect, or another doubt; inactive means no such curve, though single readings can be large; an effect the other way counts as inactive or inconclusive.
SMILES,HTT aggregate,PNC assembly inh,HTT ATP protect
COc1ccc(N2CCN(C(=S)Nc3cc(C)cc(C)c3)CC2)cc1,n,-106.0,n
Cc1ccc(C)c(NC(=O)c2cnn3ccccc23)c1,12.6µM,u,n
C#CCn1c(=NC(=O)c2ccc(S(=O)(=O)N3CCCc4ccccc43)cc2)sc2cc(S(N)(=O)=O)ccc21,n,n,n[10 µM]
ClCc1csc(-c2ccc(Cl)cc2)n1,n,-113.4,x
O=C(NCc1cccnc1)c1cccc2c1C(=O)N(C1CCCCC1)C2,n,-100.0,n[10 µM]
Cc1cccc(CCNC(=O)C2CCCN(S(=O)(=O)c3cccc4nsnc34)C2)c1 (centres undefined),n,-95,n[10 µM]
CCOc1ccccc1NC(=O)NC(=O)N(C)S(C)(=O)=O,n,x,n
O=C(N/N=C/c1c(F)c(F)c(F)c(F)c1F)c1ccc(Cn2cc(Br)cn2)o1,n,n,x
COCCOC(=O)C1=C(C)N(c2ccccc2)C(=O)NC1c1cccc([N+](=O)[O-])c1 (centres undefined),u,n,n[10 µM]
NNC(=O)c1ccc(Cn2cc(Br)cn2)cc1,n,-113.8,x
Cc1ccc([N+](=O)[O-])cc1NC(=O)CCCOc1ccccc1,n,n,n
CC(=O)/C(=N\Nc1ccccc1)Sc1cccc2cccnc12,n,n,n[10 µM]
CCN1/C(=C/c2ccc3cc(C)ccc3[n+]2C)Sc2ccc3sccc3c21,n[9.22 µM],x,n[10 µM]
O=C(Nc1ccc(S(=O)(=O)N2CCCCC2)cc1)c1ccncc1,n,n,n[10 µM]
COc1ccc2cc1Oc1ccc(cc1)CC1c3c(cc(OC)c4c3Oc3cc5c(cc3O4)CCNC5C2)CCN1C (centres undefined),4µM,x,n[10 µM]
CC(C)(C)c1ccc(-c2noc(CCC(=O)N3CCOCC3)n2)cc1,n,x,n
O=C(COC(=O)c1ccc(F)cc1)Nc1ccc(Cl)cn1,n[9.22 µM],x,n[10 µM]
CC(C)CCn1c(N)c(S(=O)(=O)c2cccs2)c2nc3ccccc3nc21,11.2µM,u,n[0.074 µM]
O=C(C[n+]1cc(-c2ccccc2)n2c1CCCCC2)c1ccc(Cl)cc1,u,n,n[1.9 µM]
CCCc1cc(C(=O)N/N=C/c2ccc(CC)s2)c2ccccc2n1,n,n,n
CCC(C)(C(=O)NC1CCCCC1)N(C(=O)c1ccccn1)c1ccccc1 (centres undefined),n[9.22 µM],n,n
CCCCS(=O)CC(COc1ccc(Cl)cc1)OC(=O)c1ccccc1 (centres undefined),n,-119.5,n[10 µM]
N#Cc1ccsc1NC(=O)CSc1nnc(-c2ccccc2)o1,n,n,n
CCOc1ccccc1C(=O)NC(C)c1ccc2c(c1)OCO2 (centres undefined),n,-103,n
O=C(NCCO)C(=O)NCC1OCCCN1S(=O)(=O)c1cccs1 (centres undefined),n,-80,n[10 µM]
SMILES,HTT aggregate,PNC assembly inh,HTT ATP protect
CC(=O)NCCNc1ncncc1-c1ccccc1C(F)(F)F,x,x,n
O=C(Nc1ccccc1C(=O)NCc1ccco1)c1ccco1,n,n,n
COc1cc2c(cc1O)CCN[C@@]21CS[C@H]2c3c(OC(C)=O)c(C)c4c(c3C(COC1=O)N1C2C2c3c(cc(C)c(OC)c3O)CC([C@@H]1O)N2C)OCO4 (some centres undefined),0.0025µM,x,n
CC(C)CC(NC(=O)c1ccccc1)C(=O)OCC(=O)Nc1ccc(Br)cn1 (centres undefined),n,u,n[10 µM]
COc1ccc2[nH]c(=O)c(CN(CCO)C(=O)c3ccccc3F)cc2c1,n,n,n[10 µM]
COc1ccccc1-c1cc(C(=O)Nc2cc(C)nn2-c2ccccc2)no1,n,-129,u
CCN(Cc1cnn(C)c1)C(=O)c1ccc(OC2CCN(S(=O)(=O)N(C)C)CC2)cc1,n[9.22 µM],x,n[10 µM]
CC1CCC(NC(=O)Cn2c(=O)[nH]c3ccsc3c2=O)CC1 (centres undefined),n,n,n
Nc1c(S(=O)(=O)c2ccccc2)c2nc3ccccc3nc2n1Cc1ccco1,n,n,n
CC(=O)Nc1ccc2nc(C)n(Cc3ccc(Cl)cc3)c(=O)c2c1,n,-90.5,n[10 µM]
CCN(CC)CCOC(=O)c1cc(Cl)c(N)cc1OC,x,x,n
CC1(C)NC(=O)N(CC(O)CN2CCCCC2)C1=O (centres undefined),n,-94,n[1.9 µM]
CCOC(=O)N1CCC(NC(=O)Cn2nc(Cc3ccncc3)c3ccccc3c2=O)CC1,n,-105.7,n
CCN(CC)c1ccc(/C=N/NC(=O)Cc2cccs2)c(O)c1,25µM,n,n[10 µM]
Cc1cccc(NC(=O)N[C@@H](C)C(=O)O)c1,n[1.84 µM],-113,n
COc1ccc(-c2noc(-c3cc4ccccc4oc3=O)n2)cc1,n,n,n
COC(=O)c1ccc(C(NC(=O)OCc2ccccc2)/C(=C/[C@@H](C)C(=O)NCc2cccnc2)c2cccnc2)cc1 (some centres undefined),x,x,n
CC(C)(C)c1cc(C(=O)NCc2ccccc2)ccn1,11µM,n,n
